Source: PubChem BioAssay
Calls of active or inactive are those of the source.

Key:
[1] = tested on: Plasmodium falciparum Sir2 (PF13_0152, Sir2A); experiment: Plasmodium falciparum Sir2A binding compounds – biochemical, small-molecule microarray, 635 nm fluorescence, primary screen (AID 1098); details: fluorescence 635 nm, higher = more signal;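 further: score merges spot fluorescence intensity with its signal-to-noise ratio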
[2] = probe aDKK1 binding to arrayed compounds – biochemical, biotinylated probe, 635/667 nm fluorescence, primary screen (AID 1099); details: small-molecule microarray, higher = more signal;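 further: score merges 667nm spot fluorescence with signal to noise across triplicate slides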
[3] = probe aCHRDL2 binding to arrayed compounds – biochemical, biotinylated probe, 635/667 nm fluorescence, primary screen (AID 1100); details: small-molecule microarray, higher = more signal
[4] = change in splice reporter luminescence, either direction, cell-based, HEK293, spliceosome inhibition project, primary screen (AID 1101); details: HEK293 splicing luciferase reporter, 24 h, higher = more signal, called active from +8 up or from −8 down;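 further: HEK293 cells carrying a splicing-competent luciferase reporter gene; test concentration not given here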
[5] = target: Fibroblast growth factor 10 (Homo sapiens) (UniProt O15520); experiment: compounds binding fibroblast growth factor 10 – biochemical, small-molecule microarray, 635 nm fluorescence, primary screen (AID 1102); details: FGF10 binding, fluorescence 635 nm, higher = more signal
[6] = tested on: glycogen synthase kinase-3 (GSK3A per assay name; protocol says GSK3B); experiment: compounds binding glycogen synthase kinase-3 – biochemical, small-molecule microarray, 635 nm fluorescence, GSK3A, primary screen (AID 1103); details: fluorescence 635 nm, higher = more signal; further: the record names both GSK3A and GSK3B
[7] = target: Epidermal growth factor receptor (Homo sapiens) (UniProt P00533); experiment: compounds binding epidermal growth factor receptor – biochemical, small-molecule microarray, 635 nm fluorescence, primary screen (AID 1104); details: EGFR binding, higher = more signal;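 further: score merges 667 nm emission intensity with spot signal to noise over triplicate slides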
[8] = target: Follistatin-related protein 3 (Homo sapiens) (UniProt O95633); experiment: compounds binding follistatin-related protein 3 – biochemical, small-molecule microarray, 635 nm fluorescence, primary screen (AID 1105); details: FSTL3 binding, higher = more signal;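 further: score merges emission near 667 nm and signal to noise per printed spot across three slides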
[9] = target: Dickkopf-related protein 1 (Homo sapiens) (UniProt O94907); experiment: small molecules binding DKK1 protein – biochemical, small-molecule microarray, 635 nm fluorescence scan, primary screen (AID 1106); details: higher = more signal;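 further: score merges emission near 667 nm with signal to noise over three replicate slides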
[10] = tested on: Inhibin beta A chain (activin A); experiment: small molecules binding activin A – biochemical, small-molecule microarray, 635 nm fluorescence scan, primary screen (AID 1107); details: INHBA, higher = more signal;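 further: mouse activin A protein probed at 4.33 µg/mL on printed slides; score merges bound-protein fluorescence near 667 nm with spot signal-to-noise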
[11] = tested on: Human papillomavirus type 1a protein E7 (residues 44-93); experiment: small molecules binding HPV E7 44-93 – biochemical, small-molecule microarray, residues 44-93, 635 nm fluorescence, primary screen (AID 1108); details: fluorescence 635 nm, higher = more signal;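 further: E7 fragment applied at 1 µg/mL in TBST for 1 h at 4 C; score combines spot fluorescence with its signal to noise ratio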
[12] = hepatitis C replication reporter changes, two-sided – Huh7 cells, luciferase reporter, HCV replication inhibitor project, primary screen (AID 1109); details: Huh7 HCV replicon luciferase reporter, 48 h; higher = more signal;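 further: huh7 hepatoma cells harbouring a luciferase neomycin HCV replicon reporter; luciferase luminescence as measure of HCV replicon replication; test concentration not given here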
[13] = target: Left-right determination factor 2 (Homo sapiens) (UniProt O00292); experiment: small molecules binding LEFTY2 protein – biochemical, small-molecule microarray, 635 nm fluorescence scan, primary screen (AID 1110); details: higher = more signal
[14] = target: Calmodulin-1 (Homo sapiens) (UniProt P0DP23); experiment: small molecules binding calmodulin-1 with EGTA – biochemical, small-molecule microarray, Cy5-labelled CALM1, profiling panel (AID 1111); details: Cy5-CALM1 binding fluorescence, higher = more signal;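 further: labelled calmodulin applied in Tris saline Tween buffer holding calcium plus EGTA and DTT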
[15] = target: Calmodulin-1 (Homo sapiens) (UniProt P0DP23); experiment: small molecules binding Ca-loaded calmodulin-1 – biochemical, small-molecule microarray, Cy5-labelled CALM1, plus calcium, artefact control for SMM control-protein annotation, profiling panel (AID 1112); details: Cy5-CALM1 binding fluorescence, higher = more signal;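 further: score merges spot fluorescence with signal to noise from triplicate slides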
[16] = probe aWnt5a binding to arrayed compounds – biochemical, biotinylated probe, 635/667 nm fluorescence, primary screen (AID 1113); details: small-molecule microarray, higher = more signal;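 further: score merges 667 nm fluorescence intensity with signal-to-noise per printed feature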
[17] = probe aShh binding to arrayed compounds – biochemical, biotinylated probe, 635/667 nm fluorescence, primary screen (AID 1114); details: small-molecule microarray, higher = more signal;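 further: probe is biotin-labelled aShh protein from a stem cell growth factor screen; measures binding of labelled protein to compounds printed on the slide; score merges feature fluorescence at 667 nm with signal-to-noise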
[18] = probe aNog binding to arrayed compounds – biochemical, biotinylated probe, 635/667 nm fluorescence, primary screen (AID 1115); details: small-molecule microarray, higher = more signal;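 further: probe is biotinylated aNog protein used at 0.15 µg/mL for 1 h at 4 C; z-score combines 667 nm fluorescence of each spot with its signal to noise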
[19] = target: Torsin-1A-interacting protein 1 (Homo sapiens) (UniProt Q5JTV8); experiment: compound microarray binding of lysate hLAP1 – cell lysate, small-molecule microarray, COS7 lysate, 635/667 nm fluorescence, primary screen (AID 1116); details: 635 nm fluorescence, higher = more signal
[20] = target: Alpha-bungarotoxin (Bungarus multicinctus) (UniProt P60615); experiment: compounds binding labelled alpha-BTX control protein – biochemical, small-molecule microarray, Alexa647 label, 635/667 nm fluorescence, artefact control for SMM control protein annotation, profiling panel (AID 1117); details: alpha-BTX-A647 binding fluorescence, higher = more signal
Chain of Alpha-bungarotoxin (Bungarus multicinctus) (P60615 whole entry, looked up): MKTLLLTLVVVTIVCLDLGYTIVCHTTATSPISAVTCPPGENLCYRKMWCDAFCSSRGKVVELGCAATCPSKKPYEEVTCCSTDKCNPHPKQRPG

Chain of Left-right determination factor 2 (Homo sapiens) (O00292 whole entry, looked up): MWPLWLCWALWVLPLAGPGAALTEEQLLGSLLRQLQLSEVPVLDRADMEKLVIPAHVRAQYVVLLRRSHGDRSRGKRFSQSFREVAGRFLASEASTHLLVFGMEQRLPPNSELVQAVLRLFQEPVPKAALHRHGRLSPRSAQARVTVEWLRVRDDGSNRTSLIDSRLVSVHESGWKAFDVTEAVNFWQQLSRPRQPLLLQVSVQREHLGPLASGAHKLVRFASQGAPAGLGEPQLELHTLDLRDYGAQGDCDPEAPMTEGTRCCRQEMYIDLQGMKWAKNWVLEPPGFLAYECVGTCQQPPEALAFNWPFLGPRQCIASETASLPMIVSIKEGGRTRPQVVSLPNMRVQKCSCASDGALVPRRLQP
Chain of Epidermal growth factor receptor (Homo sapiens) (P00533 whole entry, looked up): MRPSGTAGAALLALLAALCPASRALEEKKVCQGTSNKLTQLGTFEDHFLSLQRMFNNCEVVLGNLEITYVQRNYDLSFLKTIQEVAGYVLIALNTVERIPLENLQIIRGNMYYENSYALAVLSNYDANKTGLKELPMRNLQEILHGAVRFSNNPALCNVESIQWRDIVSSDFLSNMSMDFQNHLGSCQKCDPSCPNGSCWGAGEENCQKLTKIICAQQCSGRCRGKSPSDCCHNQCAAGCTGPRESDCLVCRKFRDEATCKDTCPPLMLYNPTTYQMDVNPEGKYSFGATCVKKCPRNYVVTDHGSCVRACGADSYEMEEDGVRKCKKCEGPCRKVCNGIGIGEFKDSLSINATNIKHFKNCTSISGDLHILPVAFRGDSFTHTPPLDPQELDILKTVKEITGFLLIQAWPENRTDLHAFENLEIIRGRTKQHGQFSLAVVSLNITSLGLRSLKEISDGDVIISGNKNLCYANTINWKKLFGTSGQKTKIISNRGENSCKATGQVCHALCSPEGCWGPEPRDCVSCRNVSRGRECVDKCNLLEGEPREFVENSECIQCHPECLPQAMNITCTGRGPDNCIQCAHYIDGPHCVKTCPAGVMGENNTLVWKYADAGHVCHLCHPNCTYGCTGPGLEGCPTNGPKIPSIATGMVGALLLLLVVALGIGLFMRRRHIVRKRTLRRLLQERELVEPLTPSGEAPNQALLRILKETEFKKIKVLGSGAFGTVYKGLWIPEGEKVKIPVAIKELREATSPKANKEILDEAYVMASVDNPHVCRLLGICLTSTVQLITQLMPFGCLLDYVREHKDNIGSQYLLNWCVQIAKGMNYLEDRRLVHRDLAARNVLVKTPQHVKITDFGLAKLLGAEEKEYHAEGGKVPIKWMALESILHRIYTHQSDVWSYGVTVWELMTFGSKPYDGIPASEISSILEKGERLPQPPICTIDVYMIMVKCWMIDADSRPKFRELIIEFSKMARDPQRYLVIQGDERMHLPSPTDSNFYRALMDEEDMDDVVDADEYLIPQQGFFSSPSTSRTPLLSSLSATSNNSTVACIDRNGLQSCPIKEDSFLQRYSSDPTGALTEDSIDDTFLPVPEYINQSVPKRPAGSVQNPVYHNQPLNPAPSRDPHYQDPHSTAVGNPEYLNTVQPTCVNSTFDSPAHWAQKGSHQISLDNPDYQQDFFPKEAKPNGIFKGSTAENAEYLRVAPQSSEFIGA
Chain of Follistatin-related protein 3 (Homo sapiens) (O95633 whole entry, looked up): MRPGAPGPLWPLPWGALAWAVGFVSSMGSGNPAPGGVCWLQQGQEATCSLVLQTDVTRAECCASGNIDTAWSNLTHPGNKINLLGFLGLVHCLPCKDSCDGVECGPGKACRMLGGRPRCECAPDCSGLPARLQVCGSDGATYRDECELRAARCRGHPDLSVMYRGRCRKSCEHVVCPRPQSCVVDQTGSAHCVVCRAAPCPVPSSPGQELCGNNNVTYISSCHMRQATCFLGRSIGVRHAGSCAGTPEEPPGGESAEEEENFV
Chain of Dickkopf-related protein 1 (Homo sapiens) (O94907 whole entry, looked up): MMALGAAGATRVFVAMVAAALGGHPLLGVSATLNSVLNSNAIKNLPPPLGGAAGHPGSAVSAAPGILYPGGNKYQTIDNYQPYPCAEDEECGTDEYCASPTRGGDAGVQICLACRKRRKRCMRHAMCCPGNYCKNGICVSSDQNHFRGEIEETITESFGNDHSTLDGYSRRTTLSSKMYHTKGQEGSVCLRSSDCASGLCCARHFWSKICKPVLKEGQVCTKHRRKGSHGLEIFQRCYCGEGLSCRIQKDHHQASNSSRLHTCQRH
Chain of Fibroblast growth factor 10 (Homo sapiens) (O15520 whole entry, looked up): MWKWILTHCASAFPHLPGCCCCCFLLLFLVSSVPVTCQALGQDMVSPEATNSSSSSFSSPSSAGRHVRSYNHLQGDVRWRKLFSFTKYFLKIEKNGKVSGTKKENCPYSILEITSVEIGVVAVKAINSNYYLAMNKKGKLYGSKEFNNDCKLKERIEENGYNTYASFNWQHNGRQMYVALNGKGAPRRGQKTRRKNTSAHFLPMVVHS
Chain of Torsin-1A-interacting protein 1 (Homo sapiens) (Q5JTV8 whole entry, looked up): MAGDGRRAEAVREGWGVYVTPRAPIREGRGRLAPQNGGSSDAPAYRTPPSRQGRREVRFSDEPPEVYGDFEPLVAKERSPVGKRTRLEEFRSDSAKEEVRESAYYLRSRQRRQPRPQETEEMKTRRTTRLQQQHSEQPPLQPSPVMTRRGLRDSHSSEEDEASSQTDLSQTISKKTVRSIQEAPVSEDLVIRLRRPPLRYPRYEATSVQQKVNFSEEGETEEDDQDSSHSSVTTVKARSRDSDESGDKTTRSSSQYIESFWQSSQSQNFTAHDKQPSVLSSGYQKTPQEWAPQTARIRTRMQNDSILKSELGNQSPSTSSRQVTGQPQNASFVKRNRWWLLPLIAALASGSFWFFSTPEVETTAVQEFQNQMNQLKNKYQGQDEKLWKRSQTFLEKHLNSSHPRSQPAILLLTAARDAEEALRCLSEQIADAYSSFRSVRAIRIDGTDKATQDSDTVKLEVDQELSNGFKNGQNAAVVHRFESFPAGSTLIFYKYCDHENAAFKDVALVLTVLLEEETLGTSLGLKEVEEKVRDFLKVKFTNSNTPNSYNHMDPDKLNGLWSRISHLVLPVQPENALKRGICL

Compound | composite z-score [1] | composite z-score [2] | composite z-score [3] | z-score [4] | composite z-score [5] | composite z-score [6] | composite z-score [7] | composite z-score [8] | composite z-score [9] | composite z-score [10] | composite z-score [11] | z-score [12] | composite z-score [13] | composite z-score [14] | composite z-score [15] | composite z-score [16] | composite z-score [17] | composite z-score [18] | composite z-score [19] | composite z-score [20]
[N-]=[N+]=Nc1ccccc1C[C@@]1(C(=O)O)N=C(c2ccc(OCCCO)cc2)O[C@@H]1c1ccccc1 | 1.56 | 0.609 | 0.945 | -0.282 (inactive) | 0.0372 | 0.0458 | -0.423 | 0.126 | -0.829 | 0.638 | 1.3 | 1.34 | -0.862 | 1.73 | 0.294 | -0.0566 | 0.191 | 0.905 | 0.24 | 1.08
COCCOC(=O)N1C(=O)[C@@]2(c3cc(C#CC4(O)CCCCCC4)ccc31)[C@H](C(=O)N1CCCCCCC1)[C@H]1C(=O)O[C@H](c3ccccc3)[C@H](c3ccccc3)N1[C@@H]2c1ccc(OCCO)cc1 | 1.65 | 2.65 | 1.45 | 0.225 (inactive) | 1.5 | 1.35 | 1.46 | 1.62 | 1.72 | 1.68 | 1.33 | -1.74 | 1.52 | 2.33 | 1.01 | 1.12 | 2.59 | 2.98 | 4.12 | 2.89
O=C1C[C@@](C(=O)NCC(F)(F)F)(c2ccc([N+](=O)[O-])cc2)[C@@H](c2ccc(CO)cc2)N1C1CCCCC1 | 1.65 | 0.74 | 0.843 | -0.684 (inactive) | 0.86 | 1.31 | 0.308 | 1.03 | 0.172 | 0.563 | 1.04 | -1.4 | 0.301 | 0.769 | -0.088 | -0.006 | 0.0898 | 0.0807 | 1.9 | 1.8
Cc1c(NC(=O)/C(C#N)=C/C=C/c2ccc(N(C)C)cc2)c(=O)n(-c2ccccc2)n1C | 0.917 | 0.735 | 0.294 | -0.0455 (inactive) | 0.89 | 1.02 | 0.994 | 0.788 | 0.646 | 1.08 | 0.55 | -0.754 | 0.431 | 0.824 | -0.224 | 0.19 | 0.173 | 0.432 | 1.69 | 1.04
COC(=O)[C@@]1(Cc2ccccc2)[C@H]2c3cc(C(=O)N4CCCC4)n(C[C@H](O)CO)c3C[C@H]2CN1C(=O)c1ccccc1 | 1.06 | 0.571 | 1.01 | 0.797 (inactive) | -0.209 | -0.0288 | -0.455 | 0.0783 | -1.11 | 0.956 | 0.391 | -0.925 | -0.43 | 2.06 | 0.142 | -0.124 | -0.316 | -0.107 | 2.96 | -0.187
NC(=O)NCC#Cc1ccc2c(c1)[C@]1(C(=O)N2)[C@H](C(=O)Nc2nc3ccccc3s2)[C@H]2C(=O)O[C@H](c3ccccc3)[C@H](c3ccccc3)N2[C@@H]1c1ccc(O)cc1 | 0.726 | 0.636 | 0.212 | 0.232 (inactive) | 1 | 0.163 | 0.278 | 0.53 | 0.246 | 0.744 | 0.944 | -0.797 | 0.215 | 1.29 | 0.414 | -0.0445 | -0.0243 | 0.23 | 0.187 | 1.64
CC[C@@H]1[C@H]2C3C(=O)N(CC)C(=O)C3CC(=O)[C@H]2[C@H](c2ccc(C)cc2)N1S(=O)(=O)c1ccc(C)cc1 (stereo not given in full) | 1.11 | 0.415 | 0.46 | 0.16 (inactive) | 0.894 | 1.27 | 0.183 | 0.955 | 0.0029 | 0.617 | 1.4 | -2.17 | 0.174 | 1.01 | 0.715 | -0.124 | -0.0035 | -0.115 | -0.154 | 0.484
O=C(NC1CC1)[C@@H]1c2ccccc2C(=O)N(Cc2ccccc2)[C@H]1c1ccc(CO)cc1 | 1.73 | -0.474 | 0.211 | 0.135 (inactive) | 0.209 | 0.714 | -0.375 | -0.298 | -0.551 | 0.443 | 0.511 | -0.89 | -1.25 | -0.564 | -0.648 | -0.148 | 0.0099 | 0.368 | 0.835 | 0.406
CCOC(=O)C1=CC[C@@H](c2ccc([N+](=O)[O-])cc2)N(S(=O)(=O)c2ccc(C)cc2)[C@H]1c1ccccc1 | 0.992 | 0.291 | 0.304 | -0.8 (inactive) | 1.21 | 0.154 | 0.764 | 1.26 | 0.293 | 0.521 | 1.4 | -1.55 | 0.995 | 0.455 | 0.423 | 0.0324 | -0.0769 | 0.506 | 0.378 | 0.962
COCCOC(=O)N1C(=O)[C@@]2(c3cc(C#Cc4ccc(OC)cc4)ccc31)[C@H](C(=O)NC[C@H](O)c1ccccc1)[C@H]1C(=O)O[C@H](c3ccccc3)[C@H](c3ccccc3)N1[C@@H]2c1ccc(O)cc1 | 0.557 | 0.139 | 0.234 | -0.577 (inactive) | 1.17 | 1.35 | 0.725 | 1.41 | 0.95 | 0.033 | 0.872 | -1.45 | 0.887 | 0.0624 | -0.0377 | -0.0816 | 0.875 | 0.369 | 1.37 | 0.931
Cc1ccc(F)cc1S(=O)(=O)N[C@@H]1CCN(Cc2ccc(OC(C)C)cc2)C1 | -0.38 | -0.428 | -0.272 | 2.97 (inactive) | -0.514 | -0.654 | -0.662 | -0.746 | 0.183 | 0.834 | -1.22 | -3.58 | 0.2 | -0.892 | -1.14 | -0.103 | -0.153 | 0.0771 | 0.224 | -0.688
